Test results: PubChem BioAssay AID2284163 (EPA ToxCast)
Active and inactive are the calls of the source. How the source made its calls: active means hit-call score of the fitted dose curve at least 0.9, where 1 is the maximum; inactive means score below 0.9.

target: Oxytocin receptor (Homo sapiens) (UniProt P30559); test: ERF_FR_GPCR_hOXTR: Eurofins (ERF) G Protein-Coupled Receptor (GPCR) Radioligand Binding LeadHunter Assay for human Vasopressin / Oxytocin Receptor OT Agonism
Method: ERF_FR_GPCR_hOXTR is a biochemical, single-readout assay that uses extracted gene-proteins in a cell-free assay. Measurements were taken 2 hour after chemical dosing in a 96-well plate. See OT Human Vasopressin / Oxytocin GPCR Binding (Agonist Radioligand) Assay, Cerep.ERF_FR_GPCR_hOXTR is an assay component calculated from the ERF_FR_GPCR_hOXTR assay. It is designed to measure radioligand binding using a type of binding reporter as detected by scintillation counting with radiometry technology.Data from the assay component ERF_FR_GPCR_hOXTR was analyzed at the assay endpoint, ERF_FR_GPCR_hOXTR, in the positive analysis fitting direction relative to DMSO as the negative control and baseline of activity. Using a type of binding reporter, gain-of-signal activity can be used to understand changes in binding as they relate to gene OXTR. To generalize the intended target to other relatable targets, this assay endpoint is annotated to the gpcr intended target family, where the subfamily is vasopressin and oxytocin.
Human cells are incubated for 60 minutes at room temprature with [3H] Oxytocin ligand (0.8 nM) and OXYTOCIN as control inhibitor. Test Sample Requirements: Minimum for 1) Screen: 60 ul of 10 mM stock -OR- 1 mg (pre-weighed) for 10 uM final testing. 2) Dose Response: 90 ul of 10 mM stock -OR- 1 mg (pre-weighed) for a top concentration at 10 uM.

Chain of Oxytocin receptor (Homo sapiens) (P30559 whole entry, looked up): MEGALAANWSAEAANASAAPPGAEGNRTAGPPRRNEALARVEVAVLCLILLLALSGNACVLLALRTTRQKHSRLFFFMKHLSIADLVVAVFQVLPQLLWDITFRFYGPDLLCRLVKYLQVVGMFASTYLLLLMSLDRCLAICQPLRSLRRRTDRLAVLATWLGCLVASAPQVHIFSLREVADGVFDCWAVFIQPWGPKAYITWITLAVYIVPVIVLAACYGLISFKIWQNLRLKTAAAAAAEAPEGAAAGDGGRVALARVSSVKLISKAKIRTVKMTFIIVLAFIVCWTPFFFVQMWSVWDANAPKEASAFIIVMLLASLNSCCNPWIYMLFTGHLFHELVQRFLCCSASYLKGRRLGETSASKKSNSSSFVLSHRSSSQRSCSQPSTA

Structure (SMILES) | outcome
CCCCC[C@H](O)CC(=O)CCc1ccc(O)c(OC)c1 | inactive
